From the supplement of paper PMC9492666

How the values were obtained:
[1] = test system: HCC1937; assay: relative cell viability, compound + erastin, vs DMSO (fraction of DMSO control); higher = less growth inhibition; conditions: 72 h
[2] = test system: MDA-MB-231; assay: as above; conditions: 72 h
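Further: viability read by CCK-8 kit in 96-well plates, part of a combination screen pairing lipid-metabolism-targeting compounds with erastin.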

## COCCNC(=O)Nc1ccc2nc(-c3cccs3)c(-c3cccs3)nc2c1 [Ac-CoA Synthase Inhibitor1] + CCOc1ccccc1-n1c(C(C)N2CCN(C(=O)COc3ccc(Cl)cc3)CC2)nc2ccccc2c1=O [erastin]
[1]
  relative cell viability: 0.597
[2]
  relative cell viability: 0.669

## O=C(O)c1cccnc1Nc1cccc(C(F)(F)F)c1 [Niflumic acid] + CCOc1ccccc1-n1c(C(C)N2CCN(C(=O)COc3ccc(Cl)cc3)CC2)nc2ccccc2c1=O [erastin]
[1]
  relative cell viability: 0.771
[2]
  relative cell viability: 0.599

## O=C(Nc1ccccc1)N1CCN(c2nc(-c3ccccc3)ns2)CC1 + CCOc1ccccc1-n1c(C(C)N2CCN(C(=O)COc3ccc(Cl)cc3)CC2)nc2ccccc2c1=O [erastin]
[1]
  relative cell viability: 0.559
[2]
  relative cell viability: 0.353

## COC(=O)/C=C/c1cccc(N(Cc2ccc(-c3ccc(N(C)C)cc3)cc2)C(=O)C2CCCCC2)c1 [Fexaramine] + CCOc1ccccc1-n1c(C(C)N2CCN(C(=O)COc3ccc(Cl)cc3)CC2)nc2ccccc2c1=O [erastin]
[1]
  relative cell viability: 0.5
[2]
  relative cell viability: 1.08

## CCc1c(C(=O)C(N)=O)c2c(OCC(=O)O)cccc2n1Cc1ccccc1 [Varespladib] + CCOc1ccccc1-n1c(C(C)N2CCN(C(=O)COc3ccc(Cl)cc3)CC2)nc2ccccc2c1=O [erastin]
[1]
  relative cell viability: 0.547
[2]
  relative cell viability: 0.652

## Cc1cc(C)c(S(=O)(=O)Nc2cccc(C(F)(F)F)c2)c(C)c1 + CCOc1ccccc1-n1c(C(C)N2CCN(C(=O)COc3ccc(Cl)cc3)CC2)nc2ccccc2c1=O [erastin]
[1]
  relative cell viability: 0.922
[2]
  relative cell viability: 0.98

## Cc1cc(=O)oc2c(O)c(O)ccc12 [7,8-Dihydroxy-4-methylcoumarin] + CCOc1ccccc1-n1c(C(C)N2CCN(C(=O)COc3ccc(Cl)cc3)CC2)nc2ccccc2c1=O [erastin]
[1]
  relative cell viability: 0.489
[2]
  relative cell viability: 0.881

## O=C(OC(C(F)(F)F)C(F)(F)F)N1CCC(C(O)(c2ccc3c(c2)OCO3)c2ccc3c(c2)OCO3)CC1 + CCOc1ccccc1-n1c(C(C)N2CCN(C(=O)COc3ccc(Cl)cc3)CC2)nc2ccccc2c1=O [erastin]
[1]
  relative cell viability: 0.53
[2]
  relative cell viability: 0.546

## O=C(Nc1cccnc1)N1CCC(Cc2cccc(Oc3ccc(C(F)(F)F)cn3)c2)CC1 + CCOc1ccccc1-n1c(C(C)N2CCN(C(=O)COc3ccc(Cl)cc3)CC2)nc2ccccc2c1=O [erastin]
[1]
  relative cell viability: 0.663
[2]
  relative cell viability: 0.374

## CC(=O)c1c(C)cc2cccc(O)c2c1O [Nepodin] + CCOc1ccccc1-n1c(C(C)N2CCN(C(=O)COc3ccc(Cl)cc3)CC2)nc2ccccc2c1=O [erastin]
[1]
  relative cell viability: 0.7
[2]
  relative cell viability: 0.766

## CCCc1cc(-c2nc(-c3ccc(C)cc3)cs2)ccn1 [Fatostatin] + CCOc1ccccc1-n1c(C(C)N2CCN(C(=O)COc3ccc(Cl)cc3)CC2)nc2ccccc2c1=O [erastin]
[1]
  relative cell viability: 0.534
[2]
  relative cell viability: 0.595

## O=C(CC(C(=O)O)c1c[nH]c2ccccc12)c1ccc(F)cc1F (configuration not stated) [Mitochonic acid 5] + CCOc1ccccc1-n1c(C(C)N2CCN(C(=O)COc3ccc(Cl)cc3)CC2)nc2ccccc2c1=O [erastin]
[1]
  relative cell viability: 0.931
[2]
  relative cell viability: 1

## CC(C)(C)N1C(=O)C(Nc2ccc(N3CCCCC3)cc2)=C(c2ccccc2)S1(=O)=O + CCOc1ccccc1-n1c(C(C)N2CCN(C(=O)COc3ccc(Cl)cc3)CC2)nc2ccccc2c1=O [erastin]
[1]
  relative cell viability: 0.678
[2]
  relative cell viability: 0.797

## C[C@@H]1O[C@@H](O[C@H]2[C@H](Oc3cc(O)c4c(c3)O[C@H](c3ccc(O)cc3)CC4=O)O[C@H](CO)[C@@H](O)[C@@H]2O)[C@H](O)[C@H](O)[C@H]1O [Naringin] + CCOc1ccccc1-n1c(C(C)N2CCN(C(=O)COc3ccc(Cl)cc3)CC2)nc2ccccc2c1=O [erastin]
[1]
  relative cell viability: 0.902
[2]
  relative cell viability: 0.632

## O=C(ON1C(=O)CCC1=O)N1CCN(C(c2ccc(Cl)cc2)c2ccc(Cl)cc2)CC1 [Cravatt Reagent] + CCOc1ccccc1-n1c(C(C)N2CCN(C(=O)COc3ccc(Cl)cc3)CC2)nc2ccccc2c1=O [erastin]
[1]
  relative cell viability: 0.886
[2]
  relative cell viability: 0.772

## O=c1cc(-c2ccc(O)c(-c3c(O)cc(O)c4c(=O)cc(-c5ccc(O)cc5)oc34)c2)oc2cc(O)cc(O)c12 [Amentoflavone] + CCOc1ccccc1-n1c(C(C)N2CCN(C(=O)COc3ccc(Cl)cc3)CC2)nc2ccccc2c1=O [erastin]
[1]
  relative cell viability: 0.438
[2]
  relative cell viability: 0.715
